Consider 15 molecules from PubChem BioAssay (EPA / NIEHS).

Records with an inconclusive call do not appear. The source made the active and inactive calls. The calls were made as follows: active = hit-call score of the fitted dose curve at least 0.9, where 1 is the maximum; inconclusive = response in the unintended direction; inactive = score below 0.9.

Experiment [1] has as its target human CYP1A2, CYP1A2 (gene 1544) (UniProt P05177). In words: NVS_ADME_hCYP1A2: NovaScreen (NVS) CYP450-related Enzyme Activity (ADME) Assay for human CYP1A2 (AID 2283102).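 Also: potency for inhibition since loss of fluorescence marks reduced CYP1A2 activity.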 The method, boiled down:
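Cell-free recombinant human CYP1A2 expressed in insect cells, with fluorogenic substrate; fluorescence intensity read 0.5 h after dosing. Loss of signal relative to acetonitrile baseline scored. Primary screen in duplicate at 10 uM; actives retested in concentration series.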

Experiment [2] has as its target human CYP2J2, CYP2J2 (gene 1573) (UniProt P51589). The experiment is described as follows: NVS_ADME_hCYP2J2: NovaScreen (NVS) CYP450-related Enzyme Activity (ADME) Assay for human CYP2J2 (AID 2283106). The procedure, abridged:
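Cell-free assay of recombinant CYP2J2 with a fluorogenic substrate, read 1 h after dosing; loss of signal versus acetonitrile. Primary screen at 10 uM in duplicate, then concentration-response up to 20 uM for chemicals passing threshold (e.g., 30% inhibition).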

The target of the next experiment is Caspase-1 (Homo sapiens) (UniProt P29466). The experiment is described as follows: NVS_ENZ_hCASP1: NovaScreen (NVS) Enzymatic Assay for human Caspase 1 (CASP1) (AID 2283132). The method, boiled down:
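Cell-free enzymatic assay with E. coli-expressed recombinant protein; fluorescence intensity read 1 hour after dosing. Single-concentration duplicate screen at 25 uM, then concentration-response up to 50 uM; activity fitted relative to DMSO, loss of signal meaning inhibition.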

The target in experiment [3] is human CYP2C9, CYP2C9 (gene 1559) (UniProt P11712). The experiment is described as follows: NVS_ADME_hCYP2C9: NovaScreen (NVS) CYP450-related Enzyme Activity (ADME) Assay for human CYP2C9 (AID 2283108). The procedure, abridged:
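Fluorescence readout of CYP2C9 activity (SF9-expressed human enzyme) at 0.75 h. The primary screen used 10 uM in duplicate, with concentration-response follow-up for actives; acetonitrile was the negative control.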

Experiment [4] addresses Cytochrome P450 2C19 (Homo sapiens) (UniProt P33261). In words: NVS_ADME_hCYP2C19: NovaScreen (NVS) CYP450-related Enzyme Activity (ADME) Assay for human CYP2C19 (AID 2283113).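 As to AC50: potency for inhibition seen as loss of fluorescent signal.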 The method, boiled down: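 Cell-free assay of recombinant human CYP2C19 expressed in insect cells, with a fluorogenic substrate; fluorescence intensity read 1 hour after dosing. Loss of signal relative to acetonitrile negative control indicates inhibition. Primary screen at 10 uM in duplicate, then concentration series.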

Experiment [5] deals with rat CYP1A2, Cyp1a2 (gene 24297) (UniProt P04799). The experiment is described as follows: NVS_ADME_rCYP1A2: NovaScreen (NVS) CYP450-related Enzyme Activity (ADME) Assay for rat CYP1A2 (AID 2283115). The procedure, abridged: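 Cell-free recombinant rat enzyme with fluorogenic substrate, read by fluorescence intensity 1 hour after dosing. Loss of signal versus acetonitrile negative control; primary screen at 10 uM in duplicate, actives followed in concentration series.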

Experiment [6] addresses rat CYP2D1, Cyp2d1 (gene 266684) (UniProt P10633). In words: NVS_ADME_rCYP2D1: NovaScreen (NVS) CYP450-related Enzyme Activity (ADME) Assay for rat CYP2D1 (AID 2283122). The method, boiled down: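 Cell-free fluorescence enzyme-activity assay on extracted rat CYP2D1 protein, read 0.75 h after dosing. Primary screen in duplicate at 10 uM; qualifying chemicals then run in concentration-response to 20 uM max, loss-of-signal versus acetonitrile baseline.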

The target in experiment [7] is human AMP-activated Protein Kinase, alpha 1 (AMPKa1), PRKAA1 (gene 5562) (UniProt Q13131). The experiment is described as follows: NVS_ENZ_hAMPKa1: NovaScreen (NVS) Enzymatic Assay for human AMP-activated Protein Kinase, alpha 1 (AMPKa1) (AID 2283130). The method, boiled down: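 Recombinant human AMPKα1 activity was measured cell-free by fluorescent substrate conversion with electrophoretic mobility-shift separation, 1 h after dosing. Duplicate single-point screening was at 25 uM; actives (≥30% inhibition) were retested in concentration-response up to 50 uM.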

Experiment [8] addresses human CYP2D6, CYP2D6 (gene 1565) (UniProt P10635). In words: NVS_ADME_hCYP2D6: NovaScreen (NVS) CYP450-related Enzyme Activity (ADME) Assay for human CYP2D6 (AID 2283107). The procedure, abridged: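 Cell-free assay using recombinant enzyme expressed in insect cells, with fluorescence-intensity readout of enzyme activity 1 hour after chemical dosing. Loss of signal versus acetonitrile negative control indicates inhibition. Primary screen ran in duplicate at 10 uM; actives were retested in concentration series.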

The target in experiment [9] is human Acetylcholinesterase (AChE), ACHE (gene 43) (UniProt P22303). In words: NVS_ENZ_hAChE: NovaScreen (NVS) Enzymatic Assay for human Acetylcholinesterase (AChE) (AID 2283129). The procedure, abridged:
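Cell-free colorimetric enzyme-activity assay; compounds read 0.33 hour after dosing, loss of signal vs DMSO baseline. Primary screen in duplicate at 25 uM single concentration, with active compounds retested in concentration series.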

Experiment [10] concerns the target rat CYP2C12, Cyp2c12 (gene 25011) (UniProt P11510). The experiment is described as follows: NVS_ADME_rCYP2C12: NovaScreen (NVS) CYP450-related Enzyme Activity (ADME) Assay for rat CYP2C12 (AID 2283119). The procedure, abridged:
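Cell-free recombinant rat CYP2C12 activity read by fluorescence 0.5 h after dosing; loss of signal versus acetonitrile control. Primary screen in duplicate at 10 uM; actives then run in concentration-response format.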

For experiment [11], the target named is rat CYP3A2, Cyp3a2 (gene 266682) (UniProt P05183). The experiment is described as follows: NVS_ADME_rCYP3A2: NovaScreen (NVS) CYP450-related Enzyme Activity (ADME) Assay for rat CYP3A2 (AID 2283128). The procedure, abridged:
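Cell-free rat CYP3A2 enzyme assay with fluorescent substrate, read 0.5 h after dosing. Primary duplicate screen at 10 uM; actives run in concentration-response up to 20 uM, relative to acetonitrile baseline.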

Experiment [12] addresses human Caspase 2 (CASP2), CASP2 (gene 835) (UniProt P42575). The experiment is described as follows: NVS_ENZ_hCASP2: NovaScreen (NVS) Enzymatic Assay for human Caspase 2 (CASP2) (AID 2283135). The procedure, abridged:
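E. coli-expressed enzyme in a cell-free protease assay, fluorescence read 1 h after dosing. Compounds at 25 uM in duplicate, with concentration-response up to 50 uM for hits; loss of signal against DMSO baseline.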

Experiment [13] has as its target human Caspase 10 (CASP10), CASP10 (gene 843) (UniProt Q92851). In words: NVS_ENZ_hCASP10: NovaScreen (NVS) Enzymatic Assay for human Caspase 10 (CASP10) (AID 2283133). The procedure, abridged: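 Recombinant human caspase-10 from E. coli, cell-free fluorogenic substrate assay read 1 h after dosing. Primary duplicate screen at 25 uM; hits (e.g. ≥30% inhibition) run singly in concentration-response up to 50 uM, normalised to DMSO.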

The next experiment has as its system rat CYP2B1, gene 24300. The experiment is described as follows: NVS_ADME_rCYP2B1: NovaScreen (NVS) CYP450-related Enzyme Activity (ADME) Assay for rat CYP2B1 (AID 2283117). The procedure, abridged:
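Recombinant rat CYP2B1 with fluorogenic substrate, read at 0.75 h. Primary screen in duplicate at 10 uM; compounds meeting threshold (e.g., 30% inhibition) re-run in concentration-response up to 20 uM. Fitted against acetonitrile control.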

Chain of human Acetylcholinesterase (AChE), ACHE (gene 43) (P22303 whole entry, looked up): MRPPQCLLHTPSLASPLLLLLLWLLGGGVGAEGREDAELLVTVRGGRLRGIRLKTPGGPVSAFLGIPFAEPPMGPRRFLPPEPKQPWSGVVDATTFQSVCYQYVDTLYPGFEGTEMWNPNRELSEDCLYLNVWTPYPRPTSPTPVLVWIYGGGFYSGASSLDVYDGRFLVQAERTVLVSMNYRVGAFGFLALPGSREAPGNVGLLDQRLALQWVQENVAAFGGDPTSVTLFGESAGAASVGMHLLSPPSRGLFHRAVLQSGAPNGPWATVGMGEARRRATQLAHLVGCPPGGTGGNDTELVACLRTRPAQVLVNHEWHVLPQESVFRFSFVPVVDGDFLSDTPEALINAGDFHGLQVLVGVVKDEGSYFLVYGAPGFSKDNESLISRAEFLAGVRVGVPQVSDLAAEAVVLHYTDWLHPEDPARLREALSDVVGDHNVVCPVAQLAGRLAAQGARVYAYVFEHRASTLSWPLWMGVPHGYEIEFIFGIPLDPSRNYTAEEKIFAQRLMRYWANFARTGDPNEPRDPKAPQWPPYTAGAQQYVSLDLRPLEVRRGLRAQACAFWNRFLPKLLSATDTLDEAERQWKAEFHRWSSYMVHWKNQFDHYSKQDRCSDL
Chain of Caspase-1 (Homo sapiens) (P29466 whole entry, looked up): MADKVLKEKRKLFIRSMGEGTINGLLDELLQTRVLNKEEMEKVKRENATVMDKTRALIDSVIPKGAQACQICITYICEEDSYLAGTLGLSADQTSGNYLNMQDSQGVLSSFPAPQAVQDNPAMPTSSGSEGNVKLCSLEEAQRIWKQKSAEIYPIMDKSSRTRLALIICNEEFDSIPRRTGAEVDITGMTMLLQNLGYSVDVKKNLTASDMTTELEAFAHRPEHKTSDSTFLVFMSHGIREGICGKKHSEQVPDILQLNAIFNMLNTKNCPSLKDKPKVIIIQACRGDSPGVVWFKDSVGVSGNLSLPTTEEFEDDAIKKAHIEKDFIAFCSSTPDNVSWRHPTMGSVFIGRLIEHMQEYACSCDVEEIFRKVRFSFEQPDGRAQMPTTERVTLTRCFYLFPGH
Chain of rat CYP3A2, Cyp3a2 (gene 266682) (P05183 whole entry, looked up): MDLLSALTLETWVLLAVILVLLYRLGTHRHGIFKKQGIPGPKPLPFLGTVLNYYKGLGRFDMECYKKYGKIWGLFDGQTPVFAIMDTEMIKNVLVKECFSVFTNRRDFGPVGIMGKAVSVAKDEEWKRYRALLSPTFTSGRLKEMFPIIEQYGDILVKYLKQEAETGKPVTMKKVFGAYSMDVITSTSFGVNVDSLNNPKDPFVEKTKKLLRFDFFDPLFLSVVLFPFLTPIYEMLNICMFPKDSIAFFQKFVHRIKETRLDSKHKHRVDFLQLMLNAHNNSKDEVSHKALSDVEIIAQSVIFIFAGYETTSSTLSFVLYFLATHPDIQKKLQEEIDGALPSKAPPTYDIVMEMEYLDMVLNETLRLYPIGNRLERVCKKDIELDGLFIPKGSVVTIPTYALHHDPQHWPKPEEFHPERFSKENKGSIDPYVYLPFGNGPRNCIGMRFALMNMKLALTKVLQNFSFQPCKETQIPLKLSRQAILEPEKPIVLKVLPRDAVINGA
Chain of human CYP2C9, CYP2C9 (gene 1559) (P11712 whole entry, looked up): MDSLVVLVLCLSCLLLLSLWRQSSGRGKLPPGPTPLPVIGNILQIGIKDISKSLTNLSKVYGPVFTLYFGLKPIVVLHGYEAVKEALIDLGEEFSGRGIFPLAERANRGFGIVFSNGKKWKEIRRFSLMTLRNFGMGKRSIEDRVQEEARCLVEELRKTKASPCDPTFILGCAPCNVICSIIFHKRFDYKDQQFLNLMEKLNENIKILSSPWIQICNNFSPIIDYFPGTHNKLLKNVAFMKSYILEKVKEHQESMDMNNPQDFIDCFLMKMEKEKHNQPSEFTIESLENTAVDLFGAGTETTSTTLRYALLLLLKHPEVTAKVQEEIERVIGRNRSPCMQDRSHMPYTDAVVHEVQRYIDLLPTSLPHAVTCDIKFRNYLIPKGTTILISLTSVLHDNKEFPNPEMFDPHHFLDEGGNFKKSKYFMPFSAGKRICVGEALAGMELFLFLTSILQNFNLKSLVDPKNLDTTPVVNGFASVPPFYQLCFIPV
Chain of human CYP1A2, CYP1A2 (gene 1544) (P05177 whole entry, looked up): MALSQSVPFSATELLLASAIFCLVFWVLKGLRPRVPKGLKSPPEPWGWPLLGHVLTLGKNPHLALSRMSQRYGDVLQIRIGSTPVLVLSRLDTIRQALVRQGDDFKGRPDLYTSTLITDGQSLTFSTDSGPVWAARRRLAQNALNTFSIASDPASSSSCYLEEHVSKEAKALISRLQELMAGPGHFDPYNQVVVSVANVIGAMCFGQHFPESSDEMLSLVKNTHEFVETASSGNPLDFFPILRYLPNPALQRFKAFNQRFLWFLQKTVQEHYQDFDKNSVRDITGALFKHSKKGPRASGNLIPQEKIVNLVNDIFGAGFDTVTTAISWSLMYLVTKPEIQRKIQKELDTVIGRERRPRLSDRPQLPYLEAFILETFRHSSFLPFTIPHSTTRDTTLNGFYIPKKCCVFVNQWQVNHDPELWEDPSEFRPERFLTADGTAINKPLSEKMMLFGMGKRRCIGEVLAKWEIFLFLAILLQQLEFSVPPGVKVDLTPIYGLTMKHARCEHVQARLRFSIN
Chain of rat CYP2C12, Cyp2c12 (gene 25011) (P11510 whole entry, looked up): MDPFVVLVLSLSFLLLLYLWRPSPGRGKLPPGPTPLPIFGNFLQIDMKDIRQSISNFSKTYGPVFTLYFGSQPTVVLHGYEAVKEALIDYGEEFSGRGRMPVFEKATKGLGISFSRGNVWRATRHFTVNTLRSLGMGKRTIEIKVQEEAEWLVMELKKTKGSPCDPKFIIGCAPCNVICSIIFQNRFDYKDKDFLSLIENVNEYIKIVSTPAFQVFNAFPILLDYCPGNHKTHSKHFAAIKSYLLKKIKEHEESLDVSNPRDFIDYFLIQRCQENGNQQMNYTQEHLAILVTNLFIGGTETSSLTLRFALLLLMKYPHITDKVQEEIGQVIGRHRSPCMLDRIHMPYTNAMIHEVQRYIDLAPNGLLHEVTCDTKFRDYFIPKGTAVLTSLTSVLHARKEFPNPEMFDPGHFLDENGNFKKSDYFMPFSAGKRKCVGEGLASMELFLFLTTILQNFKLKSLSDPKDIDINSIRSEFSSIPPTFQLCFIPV
Chain of rat CYP2D1, Cyp2d1 (gene 266684) (P10633 whole entry, looked up): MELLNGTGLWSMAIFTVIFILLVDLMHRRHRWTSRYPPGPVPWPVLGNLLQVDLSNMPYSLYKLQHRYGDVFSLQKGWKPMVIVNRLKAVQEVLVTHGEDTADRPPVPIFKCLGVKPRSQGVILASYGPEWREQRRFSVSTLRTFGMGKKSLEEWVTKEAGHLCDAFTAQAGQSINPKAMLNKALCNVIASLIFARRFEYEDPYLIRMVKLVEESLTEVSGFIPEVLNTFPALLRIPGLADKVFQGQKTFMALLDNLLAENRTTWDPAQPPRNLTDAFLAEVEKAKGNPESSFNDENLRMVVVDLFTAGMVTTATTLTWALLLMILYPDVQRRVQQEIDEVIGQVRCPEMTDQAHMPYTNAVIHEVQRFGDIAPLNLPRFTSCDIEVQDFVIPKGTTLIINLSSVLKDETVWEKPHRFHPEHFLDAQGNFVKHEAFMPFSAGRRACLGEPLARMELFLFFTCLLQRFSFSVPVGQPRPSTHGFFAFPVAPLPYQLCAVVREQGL
Chain of human Caspase 2 (CASP2), CASP2 (gene 835) (P42575 whole entry, looked up): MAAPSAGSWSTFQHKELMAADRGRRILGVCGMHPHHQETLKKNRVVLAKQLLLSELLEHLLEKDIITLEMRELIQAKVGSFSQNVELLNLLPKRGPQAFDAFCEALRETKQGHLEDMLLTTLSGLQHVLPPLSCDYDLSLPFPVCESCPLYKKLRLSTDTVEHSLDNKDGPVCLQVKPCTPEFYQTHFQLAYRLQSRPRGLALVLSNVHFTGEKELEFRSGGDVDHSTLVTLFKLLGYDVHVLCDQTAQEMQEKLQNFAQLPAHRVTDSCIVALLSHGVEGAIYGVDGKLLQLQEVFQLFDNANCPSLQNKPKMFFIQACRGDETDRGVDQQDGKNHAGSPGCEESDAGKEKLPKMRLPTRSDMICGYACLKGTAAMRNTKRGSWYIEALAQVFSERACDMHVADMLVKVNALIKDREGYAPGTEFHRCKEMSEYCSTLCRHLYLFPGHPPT
Chain of human CYP2J2, CYP2J2 (gene 1573) (P51589 whole entry, looked up): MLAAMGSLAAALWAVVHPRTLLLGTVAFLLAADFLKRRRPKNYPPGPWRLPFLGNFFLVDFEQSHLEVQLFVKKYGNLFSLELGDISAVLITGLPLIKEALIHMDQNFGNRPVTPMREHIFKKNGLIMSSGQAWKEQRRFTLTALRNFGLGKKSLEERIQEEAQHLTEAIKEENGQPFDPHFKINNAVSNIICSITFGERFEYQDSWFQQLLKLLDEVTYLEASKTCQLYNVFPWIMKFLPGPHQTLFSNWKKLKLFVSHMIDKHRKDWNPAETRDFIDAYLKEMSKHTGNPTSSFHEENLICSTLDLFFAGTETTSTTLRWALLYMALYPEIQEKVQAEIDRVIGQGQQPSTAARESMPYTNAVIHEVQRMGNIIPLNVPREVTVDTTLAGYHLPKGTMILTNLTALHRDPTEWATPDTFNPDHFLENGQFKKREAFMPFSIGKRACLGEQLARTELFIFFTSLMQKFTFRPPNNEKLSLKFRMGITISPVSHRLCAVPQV
Chain of human Caspase 10 (CASP10), CASP10 (gene 843) (Q92851 whole entry, looked up): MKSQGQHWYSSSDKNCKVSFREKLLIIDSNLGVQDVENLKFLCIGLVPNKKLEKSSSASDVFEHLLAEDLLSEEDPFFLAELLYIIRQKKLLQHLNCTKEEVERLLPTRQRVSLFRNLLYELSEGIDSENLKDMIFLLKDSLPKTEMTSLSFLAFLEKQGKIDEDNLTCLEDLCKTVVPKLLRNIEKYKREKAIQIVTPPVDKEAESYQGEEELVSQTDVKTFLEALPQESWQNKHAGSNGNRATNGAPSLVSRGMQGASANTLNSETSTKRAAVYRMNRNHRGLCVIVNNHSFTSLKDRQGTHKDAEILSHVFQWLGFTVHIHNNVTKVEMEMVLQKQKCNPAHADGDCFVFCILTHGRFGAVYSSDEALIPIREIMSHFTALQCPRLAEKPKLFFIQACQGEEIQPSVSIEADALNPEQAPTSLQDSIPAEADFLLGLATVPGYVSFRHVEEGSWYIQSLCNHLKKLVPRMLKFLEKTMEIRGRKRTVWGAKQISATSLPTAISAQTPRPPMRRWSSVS

Take `C#CC(C)(C)NC(=O)c1cc(Cl)cc(Cl)c1`: the half-maximal activity concentration (AC50) was 10 µM (active) in experiment [1] and 1.34 µM (active) in [2]. The outcome with Caspase-1 (Homo sapiens) was inactive.

As to `Cc1cc(C2CC2)nc(Nc2ccccc2)n1`, the AC50 was 2.87 µM (active) in [1], 7 µM (active) in experiment [3] and 6.96 µM (active) in [6]. Besides, the result (in experiment [4]; in experiment [5]; in experiment [7]; with Caspase-1 (Homo sapiens)) was inactive.

Take `COP(=O)(OC)OC(Br)C(Cl)(Cl)Br` (centres undefined): the outcome in [8] and in experiment [3] was inactive. In addition, the AC50 in [4] is 7.79 µM (active); in [9] it was 3.67 µM (active).

As for `CCOP(=S)(OCC)Oc1cc(C)nc(C(C)C)n1`, in [4], the AC50 is 4.82 µM (active).

`CNC(=O)ON=C(SC)C(=O)N(C)C`: the AC50 in experiment [9] is 12 µM (active).

Take `CSC1=N[C@@](C)(c2ccccc2)C(=O)N1Nc1ccccc1`: the half-maximal activity concentration (AC50) was 0.776 µM (active) in experiment [4], 8 µM (active) in experiment [10] and 7.11 µM (active) in experiment [11]. Besides, the outcome in experiment [6] was inactive.

Turning to `S=C1NCCN1`, the call (in experiment [3]; in experiment [4]; in experiment [10]; with Caspase-1 (Homo sapiens); in [12]) was inactive.

In the case of `O=C(O)c1cc(Oc2ccc(C(F)(F)F)cc2Cl)ccc1[N+](=O)[O-]`, the molecule was called inactive in [13].

As for `CC(C)=CC1C(C(=O)OCN2C(=O)C3=C(CCCC3)C2=O)C1(C)C` (centres undefined), the AC50 in [3] was 10 µM (active); in experiment [4] it was 6.88 µM (active).

For the molecule `CN(C)NC(=O)CCC(=O)O`, the result in [11] was inactive.

On to `COP(=O)(OC)SCn1c(=O)oc2cc(Cl)cnc21`, for which the AC50 was 4.57 µM (active) in experiment [4], 6.18 µM (active) in experiment [11] and 6.65 µM (active) in [9].

With `CC(=NC#N)N(C)Cc1ccc(Cl)nc1`, the figures for the half-maximal activity concentration (AC50) in experiment [4] and in [9] were 10 µM (active) and 22.4 µM (active), respectively.

For the molecule `CCc1cccc(C)c1N(C(=O)CCl)C(C)COC` (centres undefined), the half-maximal activity concentration (AC50) is 4.6 µM (active) in experiment [4]; 6.43 µM (active) in the experiment with rat CYP2B1, gene 24300; 6.68 µM (active) in experiment [11].

As for `CCCCOC(=O)[C@@H](C)Oc1ccc(Oc2ccc(C#N)cc2F)cc1`, the AC50 in [4] is 10 µM (active).

Take `O=c1ccc(=O)[nH][nH]1`: the molecule was called inactive in experiment [12].
